ALDH1A1 inh: inhibitors of human aldehyde dehydrogenase 1A1 | P00352 | Purified ALDH1A1, NADH fluorescence, propionaldehyde substrate | Potency, µM (doses to about 75.3 µM), hits mostly inhibitors | 220,000 compounds, 7.3% hits
Target sequence (P00352 whole entry, looked up): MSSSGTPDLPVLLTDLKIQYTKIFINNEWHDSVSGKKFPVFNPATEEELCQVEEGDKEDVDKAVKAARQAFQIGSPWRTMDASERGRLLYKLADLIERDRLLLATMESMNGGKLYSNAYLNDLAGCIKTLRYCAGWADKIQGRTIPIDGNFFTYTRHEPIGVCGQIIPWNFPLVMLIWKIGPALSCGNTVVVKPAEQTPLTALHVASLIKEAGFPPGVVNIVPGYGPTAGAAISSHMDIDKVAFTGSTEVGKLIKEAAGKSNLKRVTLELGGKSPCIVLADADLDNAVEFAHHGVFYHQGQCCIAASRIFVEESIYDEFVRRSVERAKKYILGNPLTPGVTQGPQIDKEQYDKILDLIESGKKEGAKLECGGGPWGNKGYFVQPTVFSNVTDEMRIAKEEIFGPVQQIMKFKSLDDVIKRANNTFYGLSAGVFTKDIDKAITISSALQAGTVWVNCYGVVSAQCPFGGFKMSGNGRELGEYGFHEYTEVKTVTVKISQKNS
HPGD block: inhibitors of human 15-hydroxyprostaglandin dehydrogenase (HPGD) | 150,000 compounds, 4.3% hits | purified HPGD, NADH fluorescence kinetic, PGE2 substrate | P15428 | Potency, µM, most hits filed as inhibitors
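20 nM HPGD preincubated 15 min at room temperature with compound in 50 mM Tris-HCl pH 8, 0.01% Tween 20. Started with 1 mM NAD+ and 30 uM prostaglandin E2; NADH fluorescence (360/450 nm) read 5 times over 30-s intervals, last minus first.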
12-hLO inh: 12-hLO (ALOX12) enzyme inhibition | 150,000 compounds, 0.12% hits | AID 1452 | Potency, µM (series often up to 57.1 µM), most hits filed as inhibitors | purified 12-hLO, xylenol orange hydroperoxide absorbance; active means well fitted inhibition curve with a large enough effect; inconclusive means small, poorly fitted or top-dose-only effect; further: nearly all actives have a fitted effect of over 55% in size
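Xylenol orange chromogenic assay: hydroperoxide from 12hLO oxidises Fe(II), giving red-shifted Fe(III)-XO absorbance. Conditions: 150 nM enzyme, 40 uM arachidonic acid, 25 mM Hepes pH 7.0, 0.01% Triton X-100, 30 min, room temperature.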
Lamin A splicing: changes lamin A minigene splicing in HeLa cells; Potency, µM (doses to about 46.1 µM), most hits filed as inhibitors; AID 1487; HeLa LMNA splicing GFP/RFP minigene ratio, 48 h; 200,000 compounds, 0.01% hits; active means well fitted inhibition curve with a large enough effect in the signal ratio, with a control signal flat, not every such curve was filed as active; inconclusive means small, poorly fitted or top-dose-only effect, or effect the other way, or a change in a side signal; the % refers to the signal ratio
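S3 HeLa cells stably expressing lamin A-EGFP splicing minigene plus DsRed2, 600 cells/well, 48 h compound exposure at 37C. Laser-scanning cytometry; analysed as GFP (500-530 nm)/RFP (575-640 nm) total intensity ratio; 0.5% DMSO vehicle.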
PNC inhibitor: inhibitors of perinucleolar compartment assembly | PC3M PTB-GFP, PNC prevalence imaging, 16 h; hits give low values | activity change (PNC), negative = inhibition, % at 10 µM | 140,000 compounds, 3.1% hits | AID 2417;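 active means readout at or below -70, meaning at least 70% loss of cells showing the perinucleolar compartment, a nuclear body marking cancer cells; inconclusive means readout between -30 and a set limit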
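PC3M cells stably expressing PTB-GFP, 750–1000 cells/well, treated 16 h at 37 °C with compound (23 nl of library stock), in duplicate. After paraformaldehyde fixation and Hoechst stain, imaged at 20x; PNC prevalence scored by image analysis.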
A number is an active result; – = inactive; ? = inconclusive; · = no result given; ! = a repeat was not active; [ ] = remark or other dose. Compounds with a hit are over-represented: about 10% of the library has one in this group of screens. Unless noted, the call rests on the fitted dose curve; in most records, active means well fitted inhibition curve with a large enough effect (not every such curve was filed as active); inconclusive means small, poorly fitted or top-dose-only effect, or another doubt; inactive means no such curve, though single readings can be large or run the other way.

SMILES	ALDH1A1 inh	HPGD block	12-hLO inh	Lamin A splicing	PNC inhibitor
CCOC(=O)c1c(NC(=S)Nc2ccc(Cl)cc2)sc2c1CCN(C)C2	25µM	–	–	–	–
CCC1(C)Cc2c(sc(NC(=S)NC(=O)c3ccccc3)c2C#N)CO1 (configuration not stated)	?	7.94µM	–	–	?
S=c1[nH]ncn1/N=C/c1ccccc1	–	–	–	–	–
CCCc1nc2oc3c(NCC4CCCO4)ncnc3c2c2c1COC(C)(C)C2 (configuration not stated)	?	?	–	–	?
CCc1ccccc1NC(=O)C(C#N)Cc1cccnc1 (configuration not stated)	–	–	–	–	-82
Cc1ccc2cc(S(=O)(=O)NCCCN3CCOCC3)ccc2c1	–	·	·	–	·
COc1ccc(C(C[N+](=O)[O-])c2c(-c3ccccc3)cc3ccccn23)cc1 (configuration not stated)	?	28µM	?	–	–
CC(=O)c1cc(-c2ccccc2)n(CCC(=O)NCc2ccc(C)cc2)c1C	·	·	·	–	·
Cc1cc(C=C2C(=O)c3ccccc3C2=O)c(C)n1-c1ccc(Cl)cc1	2.24µM	–	–	–	–
COc1cc(NC(=O)C2CCC(CNc3c(N4CCCCC4)c(=O)c3=O)CC2)cc(OC)c1 (configuration not stated)	–	–	–	–	–
O=C(Oc1ccccc1C(=O)Nc1ccccc1)c1ccc(Br)c([N+](=O)[O-])c1	14µM	–	–	?	–
CC(C)CCn1nnnc1CN1CCN(c2ccc(F)cc2)CC1	–	·	·	–	·
CCC(C)(C)n1nnnc1C(c1ccncc1)N1CCC(C)CC1 (configuration not stated)	–	–	–	–	-119
O=C(COc1ccccc1Cl)Nc1ccc2c(c1)OCCO2	–	–	–	–	–
CCOC(=O)/C=C/C(=O)Nc1ccc(S(=O)(=O)Nc2c(C)cc(C)cc2C)cc1	13µM	–	–	?	–
CC1(C)CC(NC(=O)C2CCCCC2C(=O)O)CC(C)(C)N1 (configuration not stated)	–	–	–	–	-99
CC(C)c1nc2oc3c(NCC4CCCO4)ncnc3c2c2c1CCC2 (configuration not stated)	?	?	–	?	-98
CC(=O)c1cccc(NC(=O)CSc2nc(=O)n(Cc3ccco3)c3c2CCC3)c1	·	·	·	–	·
C=CCn1c(NC(=O)c2ccc(Br)o2)c(C(=O)OCC)sc1=S	3.55µM	15.8µM	–	–	–
Cc1ccc2oc3c(c(=O)c2c1)C(c1ccc(F)cc1)N(CCCN1CCOCC1)C3=O (configuration not stated)	3.5µM	–	–	–	–
CCN(CC)CCC[C@H](C)Nc1c2ccc(Cl)cc2nc2ccc(OC)cc12	?	?	–	?	·
Cc1ccc(-n2c(Cc3cccn3C)nnc2SCC(=O)Nc2ccc3c(c2)OCO3)cc1	?	–	–	–	–
CC(=O)Nc1cccc(NC(=O)CSc2nc3ccccc3o2)c1	–	–	–	–	–
COc1cc(/C=C(/C#N)c2ccccc2)ccc1Oc1ccc([N+](=O)[O-])cn1	–	–	–	?	–
COc1ccccc1/C=C/C(=O)N1CCOCC1	–	?	–	–	–
SMILES	ALDH1A1 inh	HPGD block	12-hLO inh	Lamin A splicing	PNC inhibitor
O=C1Nc2ccc(Br)cc2C12NNc1ccccc1O2 (configuration not stated)	–	·	·	?	·
Oc1ccc(N=Cc2cc(Br)c(N3CCOCC3)o2)cc1	8.91µM	–	–	–	–
COc1ccc2ccccc2c1/C=N/O	–	7.1µM	–	–	-108
OCC1OC(n2nc3ccccc3n2)C(O)C(O)C1O (configuration not stated)	–	–	–	–	–
CC(=NC1CCCC1)c1c(C)[nH]n(-c2nc3ccccc3s2)c1=O	14µM	–	–	–	–
C=CCOc1ccc(/C=N/O)cc1Cl	–	–	–	–	–
Cc1nc(Nc2ccc3c(c2)OCCO3)c2oc3ccccc3c2n1	?	?	–	?	?
O=C(OCc1cc2ccccc2[nH]c1=O)C1CCCCC1	20µM	·	–	–	?
COc1cc2[nH]c(=S)n(Cc3ccccc3)c(=O)c2cc1OC	4.47µM	·	·	–	·
NC1=C(c2ccc(F)cc2)C(=O)CS1	20µM	6.3µM	–	–	?
COC1=CC(C)C2CC3OC(=O)CC4C(C)=C(OC)C(=O)C([C@]2(C)C1=O)[C@]34C (some centres not stated)	–	–	–	–	·
COc1cccc(C2=CC(c3cccc(OC)c3OC)n3nnnc3N2)c1 (configuration not stated)	?	–	–	–	-87
CCOc1ccc(N(CC(=O)Nc2ccc(C)c(C)c2)S(=O)(=O)c2c(C)noc2C)cc1	–	–	–	?	?
O=C(Nc1ccc(C(F)(F)F)cc1)c1cnc(N2CCN(c3ccccn3)CC2)c2ccccc12	–	·	·	·	·
COC(=O)CC1=NN(c2ccc(OC)cc2)C(=O)/C1=C\c1ccc(Cl)cc1	–	25µM	–	–	?
C=CCNc1nnc(SC2CC(=O)N(c3ccc(OC)cc3)C2=O)s1 (configuration not stated)	2µM	?	–	–	–
COCCn1c(=S)[nH]c2cc(C(=O)NC(C)C)ccc2c1=O	0.178µM	–	–	–	–
CC1=C(C(=O)Nc2ccccc2)C(c2cccn2C)n2ncnc2N1 (configuration not stated)	·	·	·	–	·
COc1ccc(/C=N/NC(=O)C2(C)NC(C)(C)Cc3ccccc32)cc1 (configuration not stated)	–	·	·	?	·
NC(=O)C1CCN(c2nnnn2-c2ccccc2)CC1	?	–	–	–	–
CCCCOC(=O)c1[nH]c2c(c1C)C(=O)CC(c1cc(OC)c(OC)c(OC)c1)C2 (configuration not stated)	5µM	–	–	?	–
Cc1ccc(C(C2=C(O)CC(C)(C)CC2=O)C2C(=O)CC(C)(C)CC2=O)o1 (configuration not stated)	14µM	3.5µM	–	–	?
Cc1cc(C)c2c(C)c(C(=O)N3CCC(c4nc5ccccc5s4)CC3)oc2c1	·	·	·	–	·
N#C/C(=C/c1ccc(N2CCOCC2)o1)c1ccc(Br)cc1	16µM	?	?	–	–
COc1cc(/C=N/NC(=O)c2cccnc2)ccc1OS(=O)(=O)c1ccc(F)cc1	–	–	–	?	–
SMILES	ALDH1A1 inh	HPGD block	12-hLO inh	Lamin A splicing	PNC inhibitor
Cc1ccc(/C(O)=C2\C(=O)C(=O)N(Cc3cccnc3)C2c2ccccc2[N+](=O)[O-])cc1 (configuration not stated)	7.1µM	–	–	–	–
COc1cc(OC)cc(C(=O)N[C@H](C(=O)Nc2nnc(C3CC3)s2)C(C)C)c1	–	·	·	?	·
COc1ccc(OCCC(=O)NC2CCCCC2)cc1	–	·	·	·	·
O=C(Nc1ccc(Br)cc1F)c1ccc2nc(CCc3ccccc3)oc2c1	·	·	·	–	·
CC(C)c1nn2c(=O)cc(COC(=O)c3cccs3)nc2s1	·	·	·	–	·
CC1=NN(C(N)=S)C(=O)C1N=Nc1ccccc1C (configuration not stated)	5µM	–	–	–	–
Cn1ncc(Br)c1C(=O)N/N=C/c1ccc(OS(=O)(=O)c2ccccc2)cc1	25µM	–	–	–	-80
CC1(C)[C@@H]2CC[C@]1(C)[C@@H](OC(=O)CSC#N)C2	1.78µM	–	–[11.4 µM]	?	·
CN(Cc1ccco1)c1ncnc2ccc(-c3ccccc3C(F)(F)F)cc12	–	·	·	–	·
O=[N+]([O-])c1ccccc1-c1ccc(/C=N/n2cnnc2)o1	–	16µM	–	?	–
CCN(CC)c1ccc(C=Nc2ccc(C#N)cc2)c(O)c1	35.5µM	28.2µM	–	–	–
CN1C(c2ccc(F)cc2)=CS/C1=C(/C#N)c1nnc(N2CCOCC2)n1-c1ccccc1	0.79µM	–	–	–	–
O=C1c2ccccc2C(=O)C1c1ccc2ccccc2n1	25µM!	–	–	–	–

Screening results deposited in PubChem BioAssay by National Center for Advancing Translational Sciences (NCATS).
